Active and inactive are the calls of the source.

A short description of this assay: PSAC antagonists in infected red cells, primary screen, cell-based, P. falciparum Indochina, OD700, 2 h (AID 1155).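 Also: lysis reports solute entry through the parasite surface anion channel PSAC; channel blockers reduce lysis of infected cells.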 As to conditions: P. falciparum Indochina infected erythrocytes, osmotic lysis OD700; higher = more signal, called active from +8 up or from −8 down.
`CC1(C)[C@@H]2CC(C(O)C3C=CC4C(=O)N(c5ccccc5)C(=O)C4N3Nc3ccc([N+](=O)[O-])cc3)=C[C@H]1C2` (some centres undefined): the z-score is 2.98 (inactive).

For the molecule `NC(=O)NCC#Cc1ccc2c(c1)[C@]1(C(=O)N2)[C@H](c2ccccc2OCCO)N2[C@H](c3ccccc3)[C@H](c3ccccc3)OC(=O)[C@H]2[C@@H]1C(=O)Nc1nc2ccccc2s1`, the z-score was 1.36 (inactive).

Regarding `COC(=O)C(CC#Cc1ccc2c(c1)[C@]1(C(=O)N2)[C@H](C(=O)Nc2nc3ccccc3s2)[C@H]2C(=O)O[C@H](c3ccccc3)[C@H](c3ccccc3)N2[C@@H]1c1ccc(O)cc1)C(=O)OC`, the z-score was 0.922 (inactive).

In the case of `C=CCC(OC(C)=O)[C@@H]1[C@@H](N(Cc2ccc(-c3cccc(C(F)(F)F)c3)o2)C(=O)c2ccc(C)cc2)c2cc(OCCCO)ccc2N1C(=O)Cc1ccc2ccccc2c1` (some centres undefined), the z-score was 0.172 (inactive).

For the molecule `O=C1O[C@H](c2ccccc2)[C@H](c2ccccc2)N2[C@H]1[C@@H](C(=O)N1CCCCCCC1)[C@]1(C(=O)Nc3ccc(C#CC4=CCCCC4)cc31)[C@H]2c1ccc(OCCO)cc1`, the z-score is 0.658 (inactive).

In the case of `CCCCCN1CC=CC23O[C@@H]4C=CCCOC(=O)C4[C@H]2C(=O)N(CCCCCO)[C@@H]3C1=O` (some centres undefined), the z-score is 1.1 (inactive).

Regarding `COCCCNC(=O)[C@]1(CCC(=O)OC(C)(C)C)N=C(c2ccc(OCCCO)cc2)O[C@@H]1c1ccccc1CN=[N+]=[N-]`, the z-score was 7.34 (inactive).

Turning to `O=C1c2ccccc2[C@](Cc2ccccc2I)(C(=O)NCCN2CCOCC2)[C@H](c2ccc(CO)cc2)N1C1CCCCC1`, the z-score is 0.814 (inactive).

On to `COc1ccc([Si](C)(C)[C@H]2[C@H](CCO)O[C@@]3(C(=O)N(Cc4ccc(N(C=O)c5ccccc5)cc4)c4ccccc43)[C@@H]2C)cc1`, for which the z-score is 5.72 (inactive).

Values taken from PubChem BioAssay.
